Data on eight molecules can be found in the supplement of paper PMC11383364.

This test concerns SUM149. As to the kind of experiment: percent difference in area under dose-response curve of relative cell number, RPMI vs HPLM; higher = drug relatively more effective in HPLM than RPMI (negative = less effective in HPLM). Conditions: treatment time: 72 h; dose range: 10-point, 1 nM to 20 µM; media compared: RPMI vs HPLM.
In the case of `CC(/C=C/C(=O)NO)=C\[C@@H](C)C(=O)c1ccc(N(C)C)cc1` [Trichostatin_A], the “percent difference in area under dose-response curve” value (“percent difference in area” for short) is -9.24%.
The value for `Cc1cc2c(F)c(Oc3ncnn4cc(OC[C@@H](C)O)c(C)c34)ccc2[nH]1` [Brivanib] was -2.59%; that for `Oc1ccc(Nc2nc(-c3ccc(Cl)cc3)cs2)cc1` was 6.02%.
As to `O=C(O)c1ccc2cc(-c3ccc(O)c(C45CC6CC(CC(C6)C4)C5)c3)ccc2c1`, the “percent difference in area” value was -15%.
Regarding `C=CS(=O)(=O)NC1CCN(C(=O)CNc2cc(I)c(Cl)cc2OC)CC1` [KRas_G12C_inhibitor_9], the “percent difference in area” value was -1.74%.
Consider `Cc1cnc(NC(=O)Nc2cc(Br)c(C)cc2OC[C@@H]2CNCCO2)cn1`, for which the “percent difference in area” value is 1.27%.
The value for `COc1cccc2c1C(=O)c1c(O)c3c(c(O)c1C2=O)C[C@@](O)(C(=O)CO)C[C@@H]3O[C@H]1C[C@H](N)[C@@H](O)[C@H](C)O1` [Epirubicin_HCl] was -23.5%.
In the case of `COc1cc(Nc2ncc(F)c(Nc3ccc4c(n3)NC(=O)C(C)(C)O4)n2)cc(OC)c1OC` it was 6.12%.
